Screening data from PubChem.
A selection: hits, their analogues and other compounds. The true share with any hit is near 2.3%.
SIRT5 inh – inhibitors of human sirtuin-5 desuccinylase | Purified SirT5, succinyl-peptide AMC, trypsin-coupled fluorescence | 330,000 compounds, 1.1% hits | Q9NXA8 | inhibition, % at 15 µM; in the data active = inhibition above about 15%
Target sequence (Q9NXA8 whole entry, looked up): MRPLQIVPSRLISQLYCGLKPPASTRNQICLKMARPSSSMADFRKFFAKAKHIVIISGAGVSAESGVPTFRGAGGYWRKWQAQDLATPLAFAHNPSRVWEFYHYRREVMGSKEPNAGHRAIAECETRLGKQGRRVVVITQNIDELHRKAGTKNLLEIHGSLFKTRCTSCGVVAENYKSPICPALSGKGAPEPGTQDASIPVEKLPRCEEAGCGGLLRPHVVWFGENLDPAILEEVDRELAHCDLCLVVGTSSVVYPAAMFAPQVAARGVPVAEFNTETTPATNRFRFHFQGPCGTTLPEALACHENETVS
ERp5 block – inhibitors of human ERp5. 350,000 compounds, 0.05% hits. ERp5 insulin aggregation, absorbance 650 nm, 90 min. Q15084. inhibition, % at 9.99 µM;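 active = mean replicate inhibition above about 25%, with every replicate also reaching it, limit read from the data, passing the limit was not always enough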
PDI turbidity – blocks human protein disulfide isomerase activity; P07237; PDI insulin aggregation turbidity, A650, 90 min; inhibition, % at 10 µM; 350,000 compounds, 0.052% hits; AID 588391;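 active = mean inhibition across replicates of 30% or more, whatever share of single replicates reach that level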
DENV2 CPE – protects cells from dengue virus 2 cytopathic effect | 350,000 compounds, 1.7% hits | CPE inhibition, % at 9.99 µM | DENV2-infected cells, cytopathic effect rescue, plate reader; in the data active = CPE inhibition above about 20%, passing the limit was not always enough; tested in BHK-21 cells
Rtt109 HAT inh – blocks Candida albicans Rtt109/Vps75 acetyltransferase activity; Q5AAJ8; purified Rtt109/Vps75, ThioGlo CoA-SH fluorescence, 4 h; inhibition, % at 34.9 µM; 330,000 compounds, 0.16% hits; AID 540336;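 active = inhibition of at least 50% in every replicate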
Target sequence (Q5AAJ8 whole entry, looked up): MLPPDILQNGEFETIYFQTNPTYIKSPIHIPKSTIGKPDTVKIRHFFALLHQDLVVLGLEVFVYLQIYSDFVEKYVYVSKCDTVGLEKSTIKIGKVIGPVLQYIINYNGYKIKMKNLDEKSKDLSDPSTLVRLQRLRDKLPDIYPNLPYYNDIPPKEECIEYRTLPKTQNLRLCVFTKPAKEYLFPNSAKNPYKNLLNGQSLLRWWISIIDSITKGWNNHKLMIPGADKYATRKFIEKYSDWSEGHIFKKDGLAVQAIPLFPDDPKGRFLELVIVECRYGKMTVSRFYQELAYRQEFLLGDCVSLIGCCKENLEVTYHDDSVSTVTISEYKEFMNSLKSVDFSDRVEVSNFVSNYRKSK
Each line names hits and unclear results; the compound was inactive in the other large screens.

Cc1ccc(S(=O)(=O)NC(=O)c2ccc(Br)o2)c(C)c1	none (no result: SIRT5 inh)
Cc1ccc2oc(C(=O)N(Cc3ccncc3)CC3CCCO3)c(C)c2c1 (configuration not stated)	DENV2 CPE 47
CCN(CC(=O)Nc1c(F)cccc1F)C(=O)/C=C/c1ccc2c(c1)OCO2	DENV2 CPE 84
O=C(C[C@@H]1C=C[C@H](NC(=O)CN2CCOCC2)[C@@H](CO)O1)NCCc1ccccc1	none (no result: PDI turbidity, Rtt109 HAT inh)
C[C@H]1CN([C@@H](C)CO)C(=O)c2cc(NC(=O)CCCCCC(=O)Nc3ccccc3N)ccc2O[C@@H]1CN(C)S(=O)(=O)c1cn(C)cn1	none (no result: PDI turbidity, Rtt109 HAT inh)
COc1ccc(S(=O)(=O)N(C)C[C@H]2OCCCC[C@H](C)Oc3ccc(NS(=O)(=O)c4ccc(F)cc4)cc3C(=O)N([C@H](C)CO)C[C@H]2C)cc1	SIRT5 inh 23 (no result: PDI turbidity, Rtt109 HAT inh)
Cc1cc(Br)ccc1SCC(=O)OC/C(O)=C(\C#N)c1nc2ccccc2[nH]1	SIRT5 inh 21
COCC#Cc1ccc([C@@H]2[C@@H](CO)N3CCCCN(S(=O)(=O)c4ccccc4C)C[C@@H]23)cc1	none (no result: PDI turbidity, Rtt109 HAT inh)
COc1ccc(NC(=O)C2CCCN(c3cnccn3)C2)c(OC)c1 (configuration not stated)	SIRT5 inh 16
C[C@@H]1CN([C@@H](C)CO)S(=O)(=O)c2ccc(/C=C/c3ccccc3)cc2O[C@H]1CN(C)C(=O)NC1CCCCC1	SIRT5 inh 22 (no result: PDI turbidity, Rtt109 HAT inh)
CCCNC(=O)[C@H]1[C@H](CO)[C@H]2Cn3c(cccc3=O)[C@@H]1N2Cc1ccccc1	none (no result: PDI turbidity, Rtt109 HAT inh)
COc1cc(CCC(=O)Nc2cc(S(=O)(=O)N3CCOCC3)ccc2OC(C)C)cc(OC)c1OC	none (no result: Rtt109 HAT inh)
Cc1ccccc1-c1ccc([C@H]2[C@@H](CO)N3CCCCN(Cc4cccnc4)C[C@H]23)cc1	none (no result: PDI turbidity, Rtt109 HAT inh)
COc1cc(NC(=O)COC(=O)CNC(=O)c2ccc(C)cc2)c(C)cc1[N+](=O)[O-]	SIRT5 inh 20
CCC(=O)Nc1ccc2c(c1)OC[C@H](C)N(C(=O)CN(C)C)C[C@@H](C)[C@@H](OC)CN(C)C2=O	none (no result: PDI turbidity, Rtt109 HAT inh)
C[C@@H]1CN([C@H](C)CO)C(=O)c2cc(C#CCN(C)C)cnc2O[C@H]1CN(C)C	none (no result: PDI turbidity, Rtt109 HAT inh)
CC(C)(C)OC(=O)NCCOCCOCCNc1ncnc2ccc(Br)cc12	DENV2 CPE 20 (no result: PDI turbidity, Rtt109 HAT inh)
Cc1ccc(S(=O)(=O)Nc2ccc3c(c2)C(=O)N([C@@H](C)CO)C[C@H](C)[C@@H](CN(C)S(C)(=O)=O)OCCCC[C@H](C)O3)cc1	DENV2 CPE 29 (no result: PDI turbidity, Rtt109 HAT inh)
CC(=O)Nc1ccc(NC(=O)C(C)n2nc(C)c([N+](=O)[O-])c2C)cc1 (configuration not stated)	SIRT5 inh 28
Cc1ccc(S(=O)(=O)N(C)C[C@H]2Oc3ccc(NS(=O)(=O)c4ccc(F)cc4)cc3C(=O)N([C@H](C)CO)C[C@@H]2C)cc1	DENV2 CPE 82 (no result: SIRT5 inh, ERp5 block, PDI turbidity, Rtt109 HAT inh)
CO[C@@H]1CN(C)C(=O)c2ccc(NC(=O)Nc3ccccc3F)cc2OC[C@H](C)NC[C@@H]1C	none (no result: PDI turbidity, Rtt109 HAT inh)
O=S1(=O)N[C@@H](Cc2ccccc2)COc2cc(N3CCOCC3)ccc21	DENV2 CPE 54 (no result: PDI turbidity, Rtt109 HAT inh)
CCCCN1/C(=C/c2ccc3ccccc3[n+]2CC)Sc2ccccc21	none (no result: SIRT5 inh, ERp5 block, DENV2 CPE)
COc1cccc(CN(C)C[C@H]2OCc3ccccc3-c3c(n(C)c4ccccc34)C(=O)N([C@H](C)CO)C[C@@H]2C)c1	none (no result: PDI turbidity, Rtt109 HAT inh)
CCn1c(SCC(=O)Nc2ccc(OC)cc2)nc2nc3c(cc2c1=O)CCCC3	SIRT5 inh 16.3
COc1ccc(CN(C)C[C@H]2Oc3ccc(NC(=O)C4CC4)cc3CC(=O)N([C@H](C)CO)C[C@@H]2C)cc1	DENV2 CPE 79 (no result: PDI turbidity, Rtt109 HAT inh)
O=C(N[C@H]1CC[C@H](CC(=O)N2CCCCC2)O[C@H]1CO)c1cccc(F)c1	none (no result: PDI turbidity, Rtt109 HAT inh)
C[C@H]1CN([C@@H](C)CO)S(=O)(=O)c2ccc(C#Cc3ccc(F)cc3)cc2O[C@@H]1CN(C)C(=O)CN(C)C	none (no result: PDI turbidity, Rtt109 HAT inh)
COc1cccc(/C=C(\C#N)c2nc3ccccc3[nH]2)c1OCC(=O)O	SIRT5 inh 102
COc1cccc(S(=O)(=O)N2C[C@H](O)COC[C@H]3O[C@H](CC(=O)NCCCN4CCOCC4)CC[C@@H]32)c1	none (no result: PDI turbidity, Rtt109 HAT inh)
O=C(N/N=C/c1ccc(-c2ccccc2[N+](=O)[O-])o1)c1cncc(Br)c1	none (no result: SIRT5 inh, ERp5 block, DENV2 CPE)
CC(C)NC(=O)CSCc1cccc(Br)c1	SIRT5 inh 19
O=C(C[C@@H]1C=C[C@@H](NC(=O)CN2CCOCC2)[C@H](CO)O1)NC1CCCCC1	SIRT5 inh 26 (no result: PDI turbidity, Rtt109 HAT inh)
O=C(C1CCOCC1)N1C[C@H]2[C@@H](c3ccccc31)[C@H](CO)N2Cc1ccccc1	none (no result: PDI turbidity, Rtt109 HAT inh)
CCN1CCN(CC(=O)Nc2nc3ccc(C)cc3s2)CC1	DENV2 CPE 25
O=C(C[C@@H]1C[C@H]2c3cc(NC(=O)c4ccc5c(c4)OCO5)ccc3O[C@H]2[C@H](CO)O1)NC1CCCCC1	none (no result: PDI turbidity, Rtt109 HAT inh)
O=C(Nc1ccnn1C1CCN(Cc2ccc(OC(F)F)cc2)CC1)C1CCCC1	SIRT5 inh 19, DENV2 CPE inconclusive
COc1ccc(S(=O)(=O)Nc2ccc3c(c2)C(=O)N([C@H](C)CO)C[C@H](C)[C@H](CN(C)S(=O)(=O)c2cccs2)OCCCC[C@@H](C)O3)cc1	none (no result: PDI turbidity, Rtt109 HAT inh)
CC(=O)NC[C@H]1[C@@H](c2ccc(-c3cccnc3)cc2)[C@H](CO)N1C(=O)C1CC1	DENV2 CPE 28 (no result: PDI turbidity, Rtt109 HAT inh)
Cc1cc(C(=O)Nc2cccc3c2O[C@@H](CN(C)Cc2ccc(Oc4ccccc4)cc2)[C@H](C)CN([C@H](C)CO)C3=O)n(C)n1	SIRT5 inh 22 (no result: PDI turbidity, Rtt109 HAT inh)
O=C(c1ccccn1)N1CC[C@H]2[C@H](CO)Nc3ccc(-c4ccc(F)cc4)cc3[C@H]21	none (no result: SIRT5 inh, PDI turbidity, Rtt109 HAT inh)
COC(=O)C1=C(C)N(Cc2ccc(Br)cc2)C(=S)NC1c1cccc(Br)c1 (configuration not stated)	DENV2 CPE 42 (no result: PDI turbidity, Rtt109 HAT inh)
Cc1ccc(NC(=O)CN2C(=O)N/C(=C/c3cc(C)n(-c4ccc(C(=O)O)cc4)c3C)C2=O)cc1	SIRT5 inh 26
O=S(=O)(Nc1cccc(-n2cnnn2)c1)c1cccc(Cl)c1	DENV2 CPE 59
COC(=O)/C=C/c1ccc(-n2cncn2)cc1	none (no result: Rtt109 HAT inh)
COc1cccc(NC(=O)CC2Oc3ccccc3NC2=O)c1 (configuration not stated)	none
CN(C)S(=O)(=O)c1cccc(C(=O)NCC2(N3CCOCC3)CCCCC2)c1	none
Cc1nc(/N=C\c2ccc(N(C)C)cc2)sc1C	DENV2 CPE 33
COc1ccc2nc(SCC(=O)NCc3ccccc3)[nH]c2c1	none
